Targets with a hit are over-represented here; the source holds about 8,800 in all. About 0.5% of all pairs of compound and target were hits.
What was measured:
Experiment in all cases: log2 fold change, soluble protein after heating vs DMSO (PISA); higher = thermal stabilisation; K562 lysate, 10 uM; active = over 0.2 and 3.5 SD of the protein, either way, in both replicates (recomputed)
ibrutinib = compound: C=CC(=O)N1CCC[C@@H](n2nc(-c3ccc(Oc4ccccc4)cc3)c3c(N)ncnc32)C1 [ibrutinib]
Outline: (§1)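 Log-two fold change in thermal stability relative to solvent controls is reported from duplicates. For each sample, crude K562 extract from dounce-homogenised pellets in PBS pH 7.4 with 1 mM MgCl2, at 1 mg/mL protein, was treated with 10 μM compound for 30 min. Aliquots heated for 3 min across 48°C-58°C were pooled, brought to 0.5% NP-40 at 4°C and cleared at 21,000xg for 90 min. The supernatant was quantified by TMTpro 16plex LC-MS/MS with channel sums equalised.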

[1] = compound: CC(=O)c1cnc2ccc(-c3cc(Cl)c(O)c(Cl)c3)nc2c1N[C@H]1CC[C@H](CN(C)C)CC1
Outline: as §1

ralimetinib = compound: CC(C)(C)Cn1c(N)nc2ccc(-c3[nH]c(C(C)(C)C)nc3-c3ccc(F)cc3)nc21 [ralimetinib]
Outline: as §1

[2] = compound: CC(C)(O)CC(=O)NCCn1ccc2ncnc(Nc3ccc(Oc4cccc(C(F)(F)F)c4)c(Cl)c3)c21
Outline: as §1

[3] = compound: CC(C)C1=C2N=C(C=C(N2N=C1)NCC3=CC=CC=C3)NCCCCCCN
Outline: as §1

[4] = compound: CC1=C(C(CC(=O)N1)C2=CC=C(C=C2)C(F)(F)F)C(=O)NC3=C(C=C4C(=C3)C=NN4)F
Outline: as §1

[5] = compound: CC1=C(C2=C(C=C1)C(=O)C3=CC=CC=C3N2CCCN)C
Outline: as §1

[6] = compound: CC1=C(C=C(C=C1)NC(=O)C2=CC(=CC=C2)C(C)(C)C#N)NC3=CC4=C(C=C3)N=CN(C4=O)C
Outline: as §1

[7] = compound: CC1=C(C=C(C=C1)NC(=O)C2=CC(=CC=C2)N(C)C)NC(=O)C3=CC=C(C=C3)O
Outline: as §1

[8] = compound: CC1=CC=C(C=C1)SC2=C3C=C(SC3=CN=C2)C(=O)N
Outline: as §1

vemurafenib = compound: CCCS(=O)(=O)Nc1ccc(F)c(C(=O)c2c[nH]c3ncc(-c4ccc(Cl)cc4)cc23)c1F [vemurafenib]
Outline: as §1

[9] = compound: CCCS(=O)(=O)Nc1ccc(F)c(C(=O)c2c[nH]c3ncc(Cl)cc23)c1F
Outline: as §1

barasertib = compound: CCN(CCCOc1ccc2c(Nc3cc(CC(=O)Nc4cccc(F)c4)[nH]n3)ncnc2c1)CCOP(=O)(O)O [barasertib]
Outline: as §1

[10] = compound: CC[C@@H]1C(=O)N(C)c2cnc(Nc3ccc(C(=O)NC4CCN(C)CC4)cc3OC)nc2N1C1CCCC1
Outline: as §1

volasertib = compound: CC[C@@H]1C(=O)N(C)c2cnc(Nc3ccc(C(=O)N[C@H]4CC[C@H](N5CCN(CC6CC6)CC5)CC4)cc3OC)nc2N1C(C)C [volasertib]
Outline: as §1

[11] = compound: CCn1c(C(=O)N(C2CC2)C2CC2)cc2c3c(ncn3C)c(Nc3cc(C)n(C)n3)nc21
Outline: as §1

[12] = compound: CCn1cc(-c2ccnc3[nH]c(-c4cccc(CN(C)C)c4)cc23)c(-c2ccc(NC(=O)N(C)C)cc2)n1
Outline: as §1

[13] = compound: CN1CCC(CNc2ccc3ncc(-c4cccc(OC(F)(F)F)c4)n3n2)CC1
Outline: as §1

saracatinib = compound: CN1CCN(CCOc2cc(OC3CCOCC3)c3c(Nc4c(Cl)ccc5c4OCO5)ncnc3c2)CC1 [saracatinib]
Outline: as §1

sotrastaurin = compound: CN1CCN(c2nc(C3=C(c4c[nH]c5ccccc45)C(=O)NC3=O)c3ccccc3n2)CC1 [sotrastaurin]
Outline: as §1

Measured: log2 fold change

TPM4 isoform 2 (UniProt P67936)
inactive: ibrutinib -0.062 | [1] 0.016 | ralimetinib -0.005 | [2] 0.032 | [3] -0.034 | [4] -0.027 | [5] -0.025 | [6] -0.06 | [7] -0.004 | [8] 0 | vemurafenib 0.031 | [9] -0.016 | barasertib 0.021 | [10] 0.052 | volasertib 0.005 | [11] 0.048 | [13] -0.231 | saracatinib -0.001 | sotrastaurin -0.03
active: [12] 0.525

THADA (UniProt Q6YHU6)
Chain of UniProt Q6YHU6 (Q6YHU6 whole entry, looked up): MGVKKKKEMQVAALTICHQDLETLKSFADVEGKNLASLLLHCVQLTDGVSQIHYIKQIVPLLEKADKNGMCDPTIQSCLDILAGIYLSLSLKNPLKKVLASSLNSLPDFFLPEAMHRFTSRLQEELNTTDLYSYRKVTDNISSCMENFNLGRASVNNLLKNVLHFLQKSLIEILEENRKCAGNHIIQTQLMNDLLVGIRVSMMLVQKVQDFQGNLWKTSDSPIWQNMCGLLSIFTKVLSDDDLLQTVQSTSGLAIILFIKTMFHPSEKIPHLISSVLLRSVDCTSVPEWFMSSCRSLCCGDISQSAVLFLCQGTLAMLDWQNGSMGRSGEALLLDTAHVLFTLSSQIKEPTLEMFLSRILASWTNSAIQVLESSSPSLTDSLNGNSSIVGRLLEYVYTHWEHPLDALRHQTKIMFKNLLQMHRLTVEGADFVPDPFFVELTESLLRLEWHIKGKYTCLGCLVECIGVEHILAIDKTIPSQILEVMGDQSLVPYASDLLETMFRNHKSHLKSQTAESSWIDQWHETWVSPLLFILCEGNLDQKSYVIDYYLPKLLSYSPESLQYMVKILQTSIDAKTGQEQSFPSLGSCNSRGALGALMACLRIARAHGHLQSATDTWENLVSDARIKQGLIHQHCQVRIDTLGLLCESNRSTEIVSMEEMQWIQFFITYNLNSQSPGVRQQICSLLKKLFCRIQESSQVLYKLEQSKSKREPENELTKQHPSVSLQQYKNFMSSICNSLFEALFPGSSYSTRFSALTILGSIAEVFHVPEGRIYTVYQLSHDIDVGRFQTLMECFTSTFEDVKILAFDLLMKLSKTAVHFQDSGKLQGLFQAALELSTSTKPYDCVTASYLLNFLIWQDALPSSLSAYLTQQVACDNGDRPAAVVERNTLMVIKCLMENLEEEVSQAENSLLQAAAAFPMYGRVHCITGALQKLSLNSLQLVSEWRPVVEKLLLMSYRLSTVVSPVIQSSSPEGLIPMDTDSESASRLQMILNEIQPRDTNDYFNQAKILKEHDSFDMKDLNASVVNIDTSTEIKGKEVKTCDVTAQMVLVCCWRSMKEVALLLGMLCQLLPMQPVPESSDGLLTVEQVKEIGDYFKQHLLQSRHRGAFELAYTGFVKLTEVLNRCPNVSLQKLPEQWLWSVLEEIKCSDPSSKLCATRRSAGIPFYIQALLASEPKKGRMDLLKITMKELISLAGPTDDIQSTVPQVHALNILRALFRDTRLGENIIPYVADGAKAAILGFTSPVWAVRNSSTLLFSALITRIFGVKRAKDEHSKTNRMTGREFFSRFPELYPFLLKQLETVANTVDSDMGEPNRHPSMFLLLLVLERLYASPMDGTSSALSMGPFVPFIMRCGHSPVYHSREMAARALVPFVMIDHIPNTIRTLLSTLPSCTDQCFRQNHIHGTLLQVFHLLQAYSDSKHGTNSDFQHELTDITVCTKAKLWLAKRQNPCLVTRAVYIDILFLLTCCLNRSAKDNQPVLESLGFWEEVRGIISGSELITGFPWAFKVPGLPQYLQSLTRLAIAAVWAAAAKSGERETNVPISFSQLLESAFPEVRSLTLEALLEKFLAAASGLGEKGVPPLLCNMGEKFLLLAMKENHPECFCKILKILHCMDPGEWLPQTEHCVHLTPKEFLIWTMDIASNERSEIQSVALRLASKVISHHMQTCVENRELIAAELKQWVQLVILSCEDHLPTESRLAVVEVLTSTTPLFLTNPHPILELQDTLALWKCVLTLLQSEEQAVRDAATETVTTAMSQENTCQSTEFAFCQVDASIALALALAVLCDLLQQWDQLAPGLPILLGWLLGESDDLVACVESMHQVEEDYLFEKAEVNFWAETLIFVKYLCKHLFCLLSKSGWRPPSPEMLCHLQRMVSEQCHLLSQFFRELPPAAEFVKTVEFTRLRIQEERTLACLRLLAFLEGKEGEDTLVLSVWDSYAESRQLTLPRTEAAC
inactive: ibrutinib 0.011 | [1] 0.006 | ralimetinib -0.009 | [2] -0.029 | [3] -0.016 | [4] -0.01 | [5] 0.012 | [6] 0.028 | [7] 0.03 | [8] 0.013 | vemurafenib -0.006 | [9] 0.007 | barasertib 0.038 | [10] -0.028 | volasertib -0.037 | [11] 0.019 | [12] -0.029 | [13] 0.02 | saracatinib 0.029 | sotrastaurin 0.037

TBK1 (UniProt Q9UHD2)
Chain of UniProt Q9UHD2 (Q9UHD2 whole entry, looked up): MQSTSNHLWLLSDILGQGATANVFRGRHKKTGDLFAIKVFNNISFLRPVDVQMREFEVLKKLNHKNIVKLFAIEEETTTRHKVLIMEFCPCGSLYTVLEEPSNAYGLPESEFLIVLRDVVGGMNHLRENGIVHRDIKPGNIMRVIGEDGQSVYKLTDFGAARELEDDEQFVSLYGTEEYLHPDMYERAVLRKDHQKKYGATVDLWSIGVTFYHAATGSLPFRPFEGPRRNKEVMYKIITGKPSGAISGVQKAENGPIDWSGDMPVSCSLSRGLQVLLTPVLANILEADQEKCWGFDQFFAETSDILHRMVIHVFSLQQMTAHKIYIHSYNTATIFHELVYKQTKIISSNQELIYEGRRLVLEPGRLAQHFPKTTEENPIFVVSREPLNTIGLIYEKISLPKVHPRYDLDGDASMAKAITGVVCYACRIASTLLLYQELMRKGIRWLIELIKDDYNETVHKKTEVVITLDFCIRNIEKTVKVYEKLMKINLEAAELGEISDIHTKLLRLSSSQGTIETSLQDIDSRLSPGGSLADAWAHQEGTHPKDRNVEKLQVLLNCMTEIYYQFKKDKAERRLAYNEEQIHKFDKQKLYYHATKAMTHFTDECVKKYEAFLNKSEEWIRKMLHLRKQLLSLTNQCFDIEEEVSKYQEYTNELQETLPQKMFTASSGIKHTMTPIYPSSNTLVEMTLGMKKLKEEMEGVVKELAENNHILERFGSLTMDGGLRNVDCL
inactive: ibrutinib -0.02 | [1] 0.159 | ralimetinib -0.007 | [2] -0.035 | [3] 0.047 | [4] 0.015 | [5] -0.016 | [6] -0.034 | [7] 0.032 | [8] -0.013 | vemurafenib 0.008 | [9] 0.002 | barasertib -0.03 | [10] -0.058 | volasertib -0.064 | [11] -0.021 | [12] 0.216 | [13] 0.079 | saracatinib -0.029 | sotrastaurin -0.045

TUBA4A (UniProt P68366)
Chain of UniProt P68366 (P68366 whole entry, looked up): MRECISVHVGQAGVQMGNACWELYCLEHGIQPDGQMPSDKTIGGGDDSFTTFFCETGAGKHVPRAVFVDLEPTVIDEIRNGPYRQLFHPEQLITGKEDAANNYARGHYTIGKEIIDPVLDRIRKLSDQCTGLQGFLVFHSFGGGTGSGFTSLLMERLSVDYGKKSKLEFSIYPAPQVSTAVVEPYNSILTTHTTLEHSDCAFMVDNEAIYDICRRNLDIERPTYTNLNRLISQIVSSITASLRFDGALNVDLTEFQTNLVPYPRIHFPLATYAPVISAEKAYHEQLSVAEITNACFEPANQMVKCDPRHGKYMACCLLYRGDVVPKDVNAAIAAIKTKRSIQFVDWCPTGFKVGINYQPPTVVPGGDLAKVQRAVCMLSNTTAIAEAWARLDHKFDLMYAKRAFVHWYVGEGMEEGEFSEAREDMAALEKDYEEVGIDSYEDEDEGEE
inactive: ibrutinib -0.012 | [1] 0.023 | ralimetinib 0.012 | [2] 0.017 | [3] 0.023 | [4] -0.031 | [5] -0.013 | [6] 0.017 | [7] -0.017 | [8] 0.012 | vemurafenib 0.003 | [9] -0.045 | barasertib 0.028 | [10] -0.023 | volasertib -0.056 | [11] 0.033 | [12] -0.05 | [13] 0.003 | saracatinib -0.036 | sotrastaurin -0.039

TSPAN13 (UniProt O95857)
Chain of UniProt O95857 (O95857 whole entry, looked up): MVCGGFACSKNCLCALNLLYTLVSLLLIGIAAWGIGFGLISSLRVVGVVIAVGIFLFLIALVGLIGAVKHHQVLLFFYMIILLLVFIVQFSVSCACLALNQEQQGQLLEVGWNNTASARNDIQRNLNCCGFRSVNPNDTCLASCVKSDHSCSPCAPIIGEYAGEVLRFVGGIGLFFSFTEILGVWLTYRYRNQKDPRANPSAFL
inactive: ibrutinib 0.018 | [1] -0.001 | ralimetinib -0.048 | [2] -0.044 | [3] -0.083 | [4] 0.102 | [5] 0.036 | [6] 0.088 | [7] 0 | [8] -0.043 | vemurafenib -0.032 | [9] -0.03 | barasertib -0.033 | [10] 0.177 | volasertib 0.032 | [11] 0.046 | [12] 0.114 | [13] 0.059 | saracatinib 0.134 | sotrastaurin -0.154

TMEM87A (UniProt Q8NBN3)
inactive: ibrutinib -0.002 | [1] 0.019 | ralimetinib -0.031 | [2] -0.035 | [3] -0.075 | [4] -0.017 | [5] -0.02 | [6] 0.016 | [7] 0.004 | [8] -0.02 | vemurafenib 0.032 | [9] -0.007 | barasertib -0.025 | [10] 0.008 | volasertib -0.006 | [11] -0.026 | [12] -0.114 | saracatinib -0.001 | sotrastaurin 0.017
active: [13] 0.332

TFCP2 (UniProt Q12800)
inactive: ibrutinib -0.055 | [1] 0.054 | ralimetinib 0.032 | [2] -0.028 | [3] 0.051 | [4] -0.026 | [5] 0 | [6] 0.059 | [7] -0.02 | [8] 0.026 | vemurafenib 0.023 | [9] 0.049 | barasertib 0.007 | [10] -0.064 | volasertib -0.064 | [11] 0.045 | [12] -0.042 | [13] -0.083 | saracatinib 0.022 | sotrastaurin -0.006

UBR1 (UniProt Q8IWV7)
Chain of UniProt Q8IWV7 (Q8IWV7 whole entry, looked up): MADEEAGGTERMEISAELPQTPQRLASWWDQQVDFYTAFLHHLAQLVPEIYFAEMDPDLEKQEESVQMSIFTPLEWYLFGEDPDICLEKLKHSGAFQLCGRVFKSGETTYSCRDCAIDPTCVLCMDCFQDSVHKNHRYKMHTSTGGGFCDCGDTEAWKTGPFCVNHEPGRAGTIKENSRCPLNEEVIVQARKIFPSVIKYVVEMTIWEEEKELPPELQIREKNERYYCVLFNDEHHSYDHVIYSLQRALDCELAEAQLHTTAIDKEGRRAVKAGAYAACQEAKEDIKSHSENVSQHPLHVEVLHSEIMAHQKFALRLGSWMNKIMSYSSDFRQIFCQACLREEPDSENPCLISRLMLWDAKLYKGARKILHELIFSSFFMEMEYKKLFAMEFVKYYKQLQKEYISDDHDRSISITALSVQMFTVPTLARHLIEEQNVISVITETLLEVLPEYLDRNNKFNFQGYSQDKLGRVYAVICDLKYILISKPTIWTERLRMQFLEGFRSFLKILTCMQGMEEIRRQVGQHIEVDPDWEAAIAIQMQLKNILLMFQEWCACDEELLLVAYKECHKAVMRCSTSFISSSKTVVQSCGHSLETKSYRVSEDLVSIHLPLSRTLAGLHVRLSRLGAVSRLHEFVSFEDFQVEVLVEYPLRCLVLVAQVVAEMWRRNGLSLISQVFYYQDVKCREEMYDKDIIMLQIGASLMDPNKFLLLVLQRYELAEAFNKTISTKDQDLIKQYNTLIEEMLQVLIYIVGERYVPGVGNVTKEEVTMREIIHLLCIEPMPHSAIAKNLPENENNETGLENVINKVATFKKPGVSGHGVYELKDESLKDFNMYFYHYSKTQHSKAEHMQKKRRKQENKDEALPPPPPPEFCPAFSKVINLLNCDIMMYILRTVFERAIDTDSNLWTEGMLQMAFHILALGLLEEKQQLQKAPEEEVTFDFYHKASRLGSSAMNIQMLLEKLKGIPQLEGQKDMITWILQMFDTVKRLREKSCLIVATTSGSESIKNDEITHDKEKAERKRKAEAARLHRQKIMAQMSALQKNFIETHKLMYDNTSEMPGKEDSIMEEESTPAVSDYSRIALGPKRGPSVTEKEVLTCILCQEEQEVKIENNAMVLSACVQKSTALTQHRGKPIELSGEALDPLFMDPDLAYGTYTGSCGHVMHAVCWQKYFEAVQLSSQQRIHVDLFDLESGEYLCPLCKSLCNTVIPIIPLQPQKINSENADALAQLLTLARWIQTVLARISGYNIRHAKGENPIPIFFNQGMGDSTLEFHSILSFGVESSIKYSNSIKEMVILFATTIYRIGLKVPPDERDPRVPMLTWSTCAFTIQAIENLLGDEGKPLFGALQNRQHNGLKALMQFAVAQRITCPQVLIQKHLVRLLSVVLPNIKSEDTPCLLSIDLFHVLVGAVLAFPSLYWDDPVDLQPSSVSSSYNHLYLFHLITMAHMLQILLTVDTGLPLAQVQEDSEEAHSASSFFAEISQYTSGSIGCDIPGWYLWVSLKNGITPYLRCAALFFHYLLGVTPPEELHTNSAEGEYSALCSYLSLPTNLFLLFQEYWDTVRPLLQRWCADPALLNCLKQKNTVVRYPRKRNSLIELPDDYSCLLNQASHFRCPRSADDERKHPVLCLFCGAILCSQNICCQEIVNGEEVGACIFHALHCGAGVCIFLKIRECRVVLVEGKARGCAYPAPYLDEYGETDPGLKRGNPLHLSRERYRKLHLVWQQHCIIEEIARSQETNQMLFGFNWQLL
inactive: ibrutinib 0.007 | [1] 0.005 | ralimetinib 0.015 | [2] -0.044 | [3] -0.014 | [4] -0.011 | [5] 0.004 | [6] -0.004 | [7] -0.03 | [8] -0.008 | vemurafenib -0.018 | [9] 0.025 | barasertib 0.054 | [10] -0.032 | volasertib -0.07 | [11] 0.03 | [12] -0.046 | [13] -0.038 | saracatinib 0.019 | sotrastaurin 0.004
